From PubChem
USP30 block – blocks human USP30 ubiquitin-rhodamine cleavage. Q70CQ3. purified USP30, Ub-rhodamine cleavage fluorescence. inhibition, % at 25 µM. hit rate 5.3% among 47,000
USP8 block – inhibitors of human USP8 deubiquitinase; P40818; inhibition, % at 20 µM; purified USP8, Ub-rhodamine cleavage fluorescence, 30 min; hit rate 4.2% among 47,000; AID 1645853
USP17 block – human USP17-like deubiquitinase inhibition. inhibition, % at 50 µM. A8MUK1. AID 1645855. hit rate 6.5% among 47,000. purified USP17, Ub-rhodamine cleavage fluorescence, 3 h
USP28 block – inhibitors of human USP28 deubiquitinase; hit rate 3% among 47,000; purified USP28, Ub-rhodamine cleavage fluorescence, 30 min; AID 1645857; inhibition, % at 25 µM; Q96RU2
Numbers without * were called inactive; nt = no result shown. Only some compounds are listed: those with a hit (about 13% of all), similar ones and a draw of the others. Cut-off read from the data, not from the text of the source: active = inhibition above about 30%; inactive = the rest.

SMILES	USP30 block	USP8 block	USP17 block	USP28 block
COc1ccc(N(CC(=O)Nc2cccc(F)c2)S(=O)(=O)c2ccc(OC)c(OC)c2)cc1	50.8*	21.2	35.6*	19.9
COc1ccc2[nH]cc(S(=O)(=O)c3ccc(C#N)cc3)c(=O)c2c1	18.5	2.1	31.4*	14.2
N#Cc1sc(C(N)=O)c2c1CCCC2	-5.0	0.0	-17.7	0.0
COc1cc(Cl)ccc1Oc1ncnc2sc(C)c(C)c12	46.4*	4.3	61.6*	28.0
COc1ccc(C(=O)CSc2nnc(-c3cc4cccc(OC)c4o3)n2C)cc1OC	52.7*	-0.2	18.5	-0.3
COc1ccccc1NCc1cn2ccccc2n1	-42.0	-0.8	-24.4	-26.6
O=C(CN1CCN(c2ccc(F)cc2)CC1)NC1CCCC1	12.8	-3.0	-51.6	1.9
Cc1ccc2[nH]c3c(=O)n(CCc4ccc(O)cc4)cnc3c2c1	93.4*	14.0	56.8*	42.8*
Cc1cccc(NC(=O)[C@H](Cc2ccccc2)NC(=O)[C@@H]2Cc3ccccc3CN2)c1	-41.0	9.6	-8.0	-13.0
Cc1ccc(NC(=O)c2ccccc2)c(=O)n1CC(=O)N1CCC2(CC1)OCCO2	-2.5	0.0	0.8	5.7
Cc1ccc2c(CNC3CCCC3)c(C(=O)O)n(C)c2c1	-2.2	-6.2	-4.0	-4.5
COc1ccc(-n2cc(-c3ccc4c(c3)OCO4)n(CC(=O)Nc3ccc(OC)c(OC)c3)c2=O)cc1	-31.4	0.9	12.1	-9.8
Cc1c(C(=O)Nc2ccc(Cl)cc2)nnn1-c1ccc(F)cc1	23.0	7.2	25.8	10.4
Cc1ccc(NC(=O)c2ccn(COc3ccc(Cl)c(C)c3)n2)nc1	22.3	18.9	33.9*	-6.3
Cc1cc(C)n(-c2ccc(C(=O)NCc3ccc(F)cc3)cn2)n1	68.5*	20.1	48.8*	33.6*
Cc1ccc(NC(=O)CNC(c2ccccc2)c2ccccc2)c(F)c1	0.0	-4.9	-13.2	1.4
CCN1CCN(c2cc(C)c3cc(NC(=O)c4ccco4)ccc3n2)CC1	-14.4	47.5*	13.3	3.8
CC(C)c1ccc(Cn2c(=O)c3sccc3n3c(=O)[nH]nc23)cc1	3.5	1.5	12.5	2.2
COc1cccc(C(=O)Nc2ccccc2-c2nc(-c3ccncc3)no2)c1	38.8*	24.6	23.8	13.0
COc1ccc(C(=O)CSc2ccc3nnc(-c4cccnc4)n3n2)cc1	-19.0	4.1	-6.7	-21.5
Cc1ccc2c(NCc3ccc4c(c3)OCO4)c(-c3nc(C)no3)cnc2n1	-78.1	60.7*	35.6*	42.9*
O=C(Cc1cccc2ccccc12)Nc1ccc(N2CCCCC2)cc1	-8.4	10.6	-3.3	-3.2
CCOc1ccc2[nH]c(=O)c(CN(CC3COCCO3)C(=O)c3ccccc3C)cc2c1 (configuration not stated)	6.0	5.8	3.4	0.0
COc1ccc(NC(=O)c2nnn(-c3ccc(F)cc3)c2C)cc1	2.3	14.6	48.0*	18.4
O=C(c1ccnnc1)N1CCCCC1c1ncc(Cc2ccc(F)cc2)o1 (configuration not stated)	1.1	-60.3	-8.1	-10.6
SMILES	USP30 block	USP8 block	USP17 block	USP28 block
Cc1cc(NS(=O)(=O)c2ccc(NC(=O)COc3ccc(Cl)cc3)cc2)no1	10.0	11.3	3.2	4.7
COc1ccc(S(=O)(=O)Nc2c(C)c(C)cc3c2nc(C)n3Cc2cccc(C)c2)cc1	32.6*	11.9	18.2	6.1
CC1(C)Cc2c(sc3nc(SCC(N)=O)nc(N)c23)CO1	1.6	6.6	5.3	-2.2
O=C(COc1ccc(Cl)cc1)N1CCC(c2c[nH]c3ccccc23)(c2c[nH]c3ccccc23)CC1	39.4*	-108.9	nt	5.0
CCC(C)Oc1cccc(C(=O)Nc2ccc(CN3CCOCC3)cc2)c1 (configuration not stated)	0.4	7.0	-8.4	80.0*
COc1cc(NC(=O)Cn2nc(C(C)C)c(-c3cc(C)no3)cc2=O)cc(OC)c1	32.0*	-3.0	30.7*	38.2*
COc1ccc(C(=O)NCCc2cccs2)cc1	13.9	0.0	-3.0	9.4
COc1ccccc1-c1nnc2sc(COc3cccc(C)c3)nn12	42.3*	1.8	17.5	25.3
CCOC(=O)C1CCCN(CC(=O)NC(c2ccccc2)c2ccccc2)C1 (configuration not stated)	21.0	1.9	-1.3	9.0
